# Measured values reported in PubChem BioAssay (EPA / NIEHS).
# The source made the active and inactive calls. How the source made its calls: active means hit-call score of the fitted dose curve at least 0.9, where 1 is the maximum; inactive means score below 0.9.
# Legend:
# Settings in all cases: mRNA level, 48 h; actives raise or lower the signal
# [1] = read-out: Fatty Acid-Binding Protein 1 (FABP1), FABP1 (gene 2168); test: LTEA_HepaRG_FABP1: Life Technologies and Expression Analysis (LTEA) Assay for Fatty Acid-Binding Protein 1 (FABP1) using HepaRG (AID 2283494)
# Outline: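 FABP1 expression by TaqMan qRT-PCR, normalised to three housekeeping genes, in HepaRG cells after 48 h chemical treatment. Eight-point half-log series topping at 100 uM in 0.5% DMSO, duplicates; gain or loss fitted relative to vehicle.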
# [2] = read-out: Glutathione S-Transferase (GSTA2), GSTA2 (gene 2939); test: LTEA_HepaRG_GSTA2: Life Technologies and Expression Analysis (LTEA) Assay for Glutathione S-Transferase (GSTA2) using HepaRG (AID 2283497)
# Outline: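 GSTA2 transcript levels came from Fluidigm TaqMan qRT-PCR normalized to three housekeeping genes, fitted in both directions against DMSO. HepaRG cultures received chemicals for 48 h in serum-free induction medium (0.5% DMSO), 8 half-log concentrations up to 100 uM, duplicate.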
# [3] = read-out: Glutamate-cysteine ligase catalytic (GCLC), GCLC (gene 2729); test: LTEA_HepaRG_GCLC: Life Technologies and Expression Analysis (LTEA) Assay for Glutamate-cysteine ligase catalytic (GCLC) using HepaRG (AID 2283498)
# Outline: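 Expression by TaqMan qRT-PCR, normalized to three housekeeping genes (ACTB, GAPDH, POLR2A), with up- or down-regulation fitted against DMSO. HepaRG cells dosed in duplicate for 48 h with 8 half-log concentrations up to 100 uM, vehicle 0.5% DMSO.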
# [4] = read-out: growth arrest and DNA damage 45 (GADD45G), GADD45G (gene 10912); test: LTEA_HepaRG_GADD45G: Life Technologies and Expression Analysis (LTEA) Assay for growth arrest and DNA damage 45 (GADD45G) using HepaRG (AID 2283499)
# Outline: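 HepaRG, 48 h exposure, top 100 uM, half-log 8-point series, 0.5% DMSO vehicle, duplicates. Readout: GADD45G transcript by qRT-PCR (Fluidigm array), housekeeping-normalised (ACTB/GAPDH/POLR2A). Bidirectional curve fit vs DMSO baseline.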
# [5] = read-out: Glutathione S-transferase M3 (GSTM3), GSTM3 (gene 2947); test: LTEA_HepaRG_GSTM3: Life Technologies and Expression Analysis (LTEA) Assay for Glutathione S-transferase M3 (GSTM3) using HepaRG (AID 2283501)
# Outline: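 qRT-PCR read-out of GSTM3 transcript, normalized to three housekeeping genes, from human HepaRG cells after 48 h chemical exposure. Eight-point half-log series, top 100 uM, 0.5% DMSO vehicle; gain or loss fitted relative to DMSO baseline.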
# [6] = read-out: Heat shock 70 kDa protein 1 (HSPA1A), gene 3303; test: LTEA_HepaRG_HSPA1A: Life Technologies and Expression Analysis (LTEA) Assay for Heat shock 70 kDa protein 1 (HSPA1A) using HepaRG (AID 2283502)
# Outline: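 HepaRG, 48 h exposure, 8-pt half-log CRC from 100 uM in 0.5% DMSO, duplicates. Readout: TaqMan qRT-PCR of HSPA1A mRNA, housekeeping-normalized (ACTB/GAPDH/POLR2A). Bidirectional fit vs 0.5% DMSO baseline.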
# [7] = read-out: Hypoxia-inducible factor 1-alpha (Homo sapiens) (UniProt Q16665); test: LTEA_HepaRG_HIF1A: Life Technologies and Expression Analysis (LTEA) Assay for Hypoxia-inducible factor 1 (HIF1A) Trancription factor using HepaRG (AID 2283503)
# Outline: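 Gain- or loss-of-signal HIF1A mRNA changes are fitted against a DMSO baseline. HepaRG cultures receive eight concentrations, highest 100 uM, for 48 h in serum-free induction medium with 0.5% DMSO.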
# [8] = read-out: HGF (gene 3082); test: LTEA_HepaRG_HGF: Life Technologies and Expression Analysis (LTEA) Assay for Hepatocyte Growth Facto (HGF) using HepaRG (AID 2283505)
# Outline: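 HepaRG, 48 h dosing, 8-pt half-log series from 100 uM in 0.5% DMSO, duplicates. Readout: TaqMan qRT-PCR of HGF mRNA, housekeeping-normalized; bidirectional curve fit vs DMSO baseline.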
# [9] = read-out: Cytochrome P450 7A1 (Homo sapiens) (UniProt P22680); test: LTEA_HepaRG_CYP7A1: Life Technologies and Expression Analysis (LTEA) Assay for Cytochrome P450 7A1 (CYP7A1) using HepaRG (AID 2283496)
# Outline: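 Using 0.5% DMSO as vehicle and baseline, chemicals were tested in duplicate over an 8-point range from 100 uM on HepaRG cells for 48 h; qRT-PCR signals were normalised to ACTB, GAPDH and POLR2A.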
# [10] = read-out: CYP3A5 (gene 1577); test: LTEA_HepaRG_CYP3A5: Life Technologies and Expression Analysis (LTEA) Assay for CYP3A5 using HepaRG (AID 2283493)
# Outline: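 qRT-PCR read-out: CYP3A5 transcript in HepaRG lysates, housekeeping-normalized (ACTB/GAPDH/POLR2A), fitted bidirectionally against 0.5% DMSO baseline. Exposure 48 h, eight half-log concentrations up to 100 uM, duplicates.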
# Hypoxia-inducible factor 1-alpha (Homo sapiens), sequence (Q16665 whole entry, looked up): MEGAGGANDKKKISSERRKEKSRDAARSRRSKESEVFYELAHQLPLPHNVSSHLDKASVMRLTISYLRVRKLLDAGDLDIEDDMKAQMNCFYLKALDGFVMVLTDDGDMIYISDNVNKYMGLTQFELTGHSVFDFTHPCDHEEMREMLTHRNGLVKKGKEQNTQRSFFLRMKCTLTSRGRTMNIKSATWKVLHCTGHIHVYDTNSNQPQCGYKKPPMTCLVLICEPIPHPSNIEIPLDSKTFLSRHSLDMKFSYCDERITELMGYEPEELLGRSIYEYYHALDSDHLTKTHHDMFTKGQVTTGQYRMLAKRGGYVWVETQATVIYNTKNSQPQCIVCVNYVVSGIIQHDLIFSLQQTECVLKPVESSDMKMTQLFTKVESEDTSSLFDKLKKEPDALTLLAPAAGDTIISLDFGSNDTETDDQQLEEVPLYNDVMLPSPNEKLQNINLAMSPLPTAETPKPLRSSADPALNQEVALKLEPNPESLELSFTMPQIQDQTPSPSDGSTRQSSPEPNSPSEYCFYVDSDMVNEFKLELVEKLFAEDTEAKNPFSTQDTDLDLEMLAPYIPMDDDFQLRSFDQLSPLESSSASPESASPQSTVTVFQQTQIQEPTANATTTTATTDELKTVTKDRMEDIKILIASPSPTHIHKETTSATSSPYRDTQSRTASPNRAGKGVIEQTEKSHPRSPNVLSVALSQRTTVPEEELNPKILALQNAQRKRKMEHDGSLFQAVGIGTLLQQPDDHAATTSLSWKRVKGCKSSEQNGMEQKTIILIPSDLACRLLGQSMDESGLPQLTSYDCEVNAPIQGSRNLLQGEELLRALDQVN
compound,measurement,setting,value
CCCCc1oc2ccccc2c1C(=O)c1cc(I)c(OCCN(CC)CC)c(I)c1,AC50,[1],69.9 µM (active)
same,AC50,[2],59 µM (active)
same,AC50,[3],67.4 µM (active)
same,AC50,[4],55.1 µM (active)
same,AC50,[5],37.8 µM (active)
same,AC50,[6],60 µM (active)
same,AC50,[7],64.5 µM (active)
same,outcome,[8],inactive
N=C(N)c1ccc(OCCCCCOc2ccc(C(=N)N)cc2)cc1,AC50,[1],4.05 µM (active)
same,AC50,[9],6.66 µM (active)
same,AC50,[2],7.03 µM (active)
same,AC50,[3],27.9 µM (active)
same,AC50,[4],4.37 µM (active)
same,AC50,[5],5.05 µM (active)
same,AC50,[6],26.5 µM (active)
same,AC50,[7],4.28 µM (active)
same,AC50,[8],13.8 µM (active)
CN(Cc1cnc2nc(N)nc(N)c2n1)c1ccc(C(=O)N[C@@H](CCC(=O)O)C(=O)O)cc1,AC50,[10],0.0985 µM (active)
same,AC50,[1],0.322 µM (active)
same,AC50,[9],0.233 µM (active)
same,AC50,[2],0.264 µM (active)
same,outcome,[3],inactive
same,outcome,[4],inactive
same,outcome,[5],inactive
same,outcome,[8],inactive
CCCCC=O,outcome,[10],inactive
same,outcome,[1],inactive
same,outcome,[9],inactive
same,outcome,[2],inactive
same,outcome,[3],inactive
same,outcome,[4],inactive
same,outcome,[5],inactive
same,outcome,[6],inactive
same,outcome,[7],inactive
same,outcome,[8],inactive
CCCCCCCCCCCCCCC,outcome,[10],inactive
same,outcome,[1],inactive
same,outcome,[9],inactive
same,outcome,[2],inactive
same,outcome,[3],inactive
same,outcome,[4],inactive
same,outcome,[5],inactive
same,outcome,[6],inactive
same,outcome,[7],inactive
same,outcome,[8],inactive
O=C(CCCN1CCC(O)(c2ccc(Cl)cc2)CC1)c1ccc(F)cc1,outcome,[10],inactive
same,AC50,[1],93.2 µM (active)
same,AC50,[9],82 µM (active)
same,AC50,[2],78 µM (active)
same,AC50,[3],77.1 µM (active)
same,AC50,[4],50 µM (active)
same,outcome,[5],inactive
same,AC50,[6],74.3 µM (active)
OCC(CO)(CBr)CBr,outcome,[10],inactive
same,outcome,[1],inactive
same,outcome,[9],inactive
same,outcome,[2],inactive
same,outcome,[3],inactive
same,outcome,[4],inactive
same,outcome,[5],inactive
same,outcome,[6],inactive
same,outcome,[7],inactive
same,outcome,[8],inactive
O=C(c1ccccc1)c1ccccc1,AC50,[1],0.851 µM (active)
same,outcome,[2],inactive
same,outcome,[3],inactive
same,outcome,[4],inactive
same,outcome,[5],inactive
same,outcome,[6],inactive
same,outcome,[7],inactive
same,outcome,[8],inactive
CCCCC(CC)C(=O)O (stereo not given),outcome,[10],inactive
same,outcome,[1],inactive
same,outcome,[9],inactive
same,outcome,[2],inactive
same,outcome,[3],inactive
same,outcome,[4],inactive
same,outcome,[5],inactive
same,outcome,[6],inactive
same,outcome,[7],inactive
same,outcome,[8],inactive
Cc1[nH]nc2c1N=C(c1ccccc1Cl)c1cc([N+](=O)[O-])ccc1N2,AC50,[10],13.4 µM (active)
same,AC50,[1],8.85 µM (active)
same,AC50,[9],27 µM (active)
same,AC50,[2],17.2 µM (active)
same,AC50,[3],2.83 µM (active)
same,AC50,[4],0.557 µM (active)
same,AC50,[5],50 µM (active)
same,outcome,[6],inactive
same,outcome,[7],inactive
same,AC50,[8],2.84 µM (active)
O=C1NS(=O)(=O)c2ccccc21,outcome,[10],inactive
same,outcome,[1],inactive
same,outcome,[9],inactive
same,outcome,[2],inactive
same,outcome,[3],inactive
same,outcome,[4],inactive
same,outcome,[5],inactive
same,outcome,[6],inactive
same,outcome,[7],inactive
same,outcome,[8],inactive
CCC(C)c1ccccc1O (stereo not given),outcome,[10],inactive
same,outcome,[1],inactive
same,outcome,[9],inactive
same,outcome,[2],inactive
same,outcome,[3],inactive
same,outcome,[4],inactive
same,outcome,[5],inactive
same,outcome,[6],inactive
same,outcome,[8],inactive
CN(C)CCOC(c1ccccc1)c1ccccc1,outcome,[1],inactive
same,outcome,[2],inactive
same,outcome,[3],inactive
same,outcome,[4],inactive
same,outcome,[5],inactive
same,outcome,[6],inactive
same,outcome,[8],inactive
CCCCCCCCCCCCOS(=O)(=O)O,outcome,[10],inactive
same,AC50,[1],87.6 µM (active)
same,outcome,[3],inactive
same,outcome,[4],inactive
same,outcome,[5],inactive
same,AC50,[6],50 µM (active)
same,outcome,[7],inactive
same,outcome,[8],inactive
CC(=O)Nc1ccc(O)cc1,outcome,[10],inactive
same,outcome,[1],inactive
same,outcome,[9],inactive
same,outcome,[2],inactive
same,outcome,[3],inactive
same,outcome,[4],inactive
same,outcome,[5],inactive
same,outcome,[6],inactive
CS(=O)(=O)c1ccc([C@@H](CC2CCCC2)C(=O)Nc2cnccn2)cc1Cl,AC50,[1],63.4 µM (active)
same,AC50,[2],73.7 µM (active)
same,outcome,[3],inactive
same,outcome,[4],inactive
same,outcome,[5],inactive
same,outcome,[6],inactive
same,outcome,[7],inactive
